Experimental findings from PubChem BioAssay (NCI) are described below.

Assay in all cases: NCI-60 one-dose screen, 48 h (100 = growth as untreated, 0 = no growth, -100 = all killed)
Settings in all cases: 10 µM

In assay [1] the test system is BT-549 breast.
The subject of assay [2] is MDA-MB-435 melanoma.
Assay [3] deals with SW-620 colon.
Assay [4] deals with MCF7 breast.
The test system of assay [5] is HCT-116 colon.
Assay [6] concerns HCC-2998 colon.
In assay [7] the test system is KM12 colon.

The panel holds about 83,000 compounds, 20% with a hit somewhere; the sample as a whole holds those more often.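 Method: cells in 96-well plates; compound added at one concentration; 48 h incubation; percent growth measured; values under 10 scored active.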 A number with no mark means an inactive call. Calls of active or inactive are those of the source.

Take `COc1ccc(OC)c(/C=C/c2nnc(Nc3ccc(Cl)cc3)o2)c1`: the growth in assay [1] was 97.4%; in assay [2] it was 69.8%; in assay [3] it was 66.7%; in assay [4], 74.5%; in assay [5], 21.9%; in assay [6], 55.4%. Further, in assay [7], the growth is 86.5%.

For `COc1cc(-c2nc(-c3nnc(-c4ccc(F)c(Cl)c4)o3)c3ccccn23)cc(OC)c1OC`, the growth in assay [1] is 2.74% (active); in assay [2], 49.8%; in assay [3] it was 58.7%; in assay [4] it was 15.5%; in assay [5], -31.5% (active); in assay [6], 64.1%. Moreover, the growth in assay [7] is 5.68% (active).

With `Clc1ccc(-c2cn(-c3ccccc3)c(-c3ccccc3)n2)c(Cl)c1`, the growth in assay [1] was -12.7% (active); in assay [2], -37.2% (active); in assay [3], -100% (active); in assay [4], 5.1% (active); in assay [5], -100% (active); in assay [6], 13.7%. For the same compound, in assay [7], the growth was -88% (active).

As for `Clc1ccc(Nc2ccnc(NCCCNc3ccnc4cc(Cl)ccc34)n2)cc1`, the growth is 0.946% (active) in assay [1]; -87.3% (active) in assay [2]; -60.9% (active) in assay [3]; -89.8% (active) in assay [4]; -78.3% (active) in assay [5]; -88.9% (active) in assay [6]. Moreover, the growth in assay [7] is -16.2% (active).

`CCCC#CCN(CC)CC`: the growth in assay [1] was 120%; in assay [2] it was 95%; in assay [3] it was 107%; in assay [4] it was 102%; in assay [5], 109%; in assay [6], 120%. Further, the growth in assay [7] is 111%.

Take `CC(=O)[C@H]1CC[C@H]2[C@@H]3CCC4=CC(=O)C=C[C@]4(C)[C@H]3CC[C@]12C`: the growth is 98% in assay [1]; 98.7% in assay [2]; 108% in assay [3]; 97.9% in assay [4]; 85.6% in assay [5]; 99.2% in assay [6]. Also, the growth in assay [7] is 107%.

For `CN1CCC(CNc2cc(C3(C(=O)Nc4cc(C(=O)Nc5ccc(Cl)c(C(F)(F)F)c5)ccc4F)CC3)ncn2)CC1`, the growth in assay [1] was 52.5%; in assay [2], -53.1% (active); in assay [3], -9.83% (active); in assay [4], -43% (active); in assay [5] it was 8.41% (active); in assay [6] it was 22.8%. Further, the growth in assay [7] is 36.1%.

`Clc1cccc(-c2nc(-c3cccs3)no2)c1`: the growth is 111% in assay [1]; 111% in assay [2]; 106% in assay [3]; 36.8% in assay [4]; 92.4% in assay [5]; 32.9% in assay [6]. Also, the growth in assay [7] is 92.4%.

Take `Cc1ccc2oc3nc(C)c(C(=O)NCc4ccccc4)cc3c(=O)c2c1`: the growth in assay [1] was 95.1%; in assay [2], 65.5%; in assay [3], 77.5%; in assay [4], 45.6%; in assay [5] it was 60.6%; in assay [6], 35.4%. Moreover, in assay [7], the growth was 28.6%.

For the compound `Cc1ccc(Nc2nnc(-c3cc(-c4ccncc4)n(-c4ccccc4)n3)s2)cc1`, the growth was 64.8% in assay [1]; 78.3% in assay [2]; 94% in assay [3]; 80.3% in assay [4]; 51.3% in assay [5]; 57.1% in assay [6]. For the same compound, the growth in assay [7] was 50.8%.

Turning to `COc1cc2c(cc1OC)N(CCO)C1=C(C(=O)OC1)C2c1ccc(Cl)c(Cl)c1` (centres undefined), the growth is 89.4% in assay [1]; 101% in assay [2]; 102% in assay [3]; 95.8% in assay [4]; 97.7% in assay [5]; 102% in assay [7].

Consider `CN(C)CCN1C(=O)c2cccc3cc(N)cc(c23)C1=O`, for which the growth in assay [1] was 46.9%; in assay [2] it was 33.7%; in assay [3], 21%; in assay [4], 7.96% (active); in assay [5], 13.7%; in assay [6], 15.4%. The growth in assay [7] was 28.8%.

As to `O=c1[nH]c(-c2ccc(Cl)cc2)nc2sc3c(c12)CCCC3`, the growth in assay [1] was 92.3%; in assay [2], 93.2%; in assay [3], 58.8%; in assay [4], 36%; in assay [5], 60.9%; in assay [6], 109%. Moreover, the growth in assay [7] was 97.6%.

Take `CCCCN(CCCC)CCCCCCCCC(O)c1cc2ccccc2c2ccccc12` (centres undefined): the growth in assay [1] was 67.5%; in assay [2], 67.3%; in assay [3], 66.6%; in assay [4] it was 28.7%; in assay [5], 22.7%; in assay [6], 61.5%. In addition, the growth in assay [7] was 40.9%.

Regarding `Cc1cn(C2CCCCO2)c(=O)nc1NO` (centres undefined), the growth was 107% in assay [1]; 97.6% in assay [2]; 105% in assay [3]; 80.3% in assay [4]; 111% in assay [5]; 101% in assay [6]. The growth in assay [7] is 102%.
